Key:
[1] = target: Sphingosine kinase 1 (Homo sapiens) (UniProt Q9NYA1); settings: at 1 µM;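 note: mean SPHK1 inhibition value reported from the GSK PKIS kinase panel screen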
[2] = target: T1, Sphingosine kinase 2 (Homo sapiens) (UniProt Q9NRA0); settings: at 0.1 µM
T1 sequence (whole entry): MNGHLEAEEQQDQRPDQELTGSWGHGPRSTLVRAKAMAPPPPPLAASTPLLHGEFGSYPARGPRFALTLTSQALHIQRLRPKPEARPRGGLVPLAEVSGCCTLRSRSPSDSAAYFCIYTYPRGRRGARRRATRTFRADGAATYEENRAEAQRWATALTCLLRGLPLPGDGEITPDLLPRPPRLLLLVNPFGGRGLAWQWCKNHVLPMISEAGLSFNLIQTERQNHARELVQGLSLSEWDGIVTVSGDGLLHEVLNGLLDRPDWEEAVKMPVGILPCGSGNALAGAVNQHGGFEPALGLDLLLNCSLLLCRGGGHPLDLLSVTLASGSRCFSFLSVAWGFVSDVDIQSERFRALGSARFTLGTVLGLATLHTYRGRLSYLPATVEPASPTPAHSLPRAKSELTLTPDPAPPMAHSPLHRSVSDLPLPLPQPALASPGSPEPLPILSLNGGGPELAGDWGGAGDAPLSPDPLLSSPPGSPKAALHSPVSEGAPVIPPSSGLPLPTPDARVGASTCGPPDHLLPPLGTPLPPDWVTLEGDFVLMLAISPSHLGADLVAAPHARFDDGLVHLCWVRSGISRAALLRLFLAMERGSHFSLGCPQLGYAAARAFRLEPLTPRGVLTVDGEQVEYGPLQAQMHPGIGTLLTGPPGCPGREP

[3] = target: T1, Sphingosine kinase 2 (Homo sapiens); settings: at 1 µM
[4] = target: Casein kinase II subunit alpha (Homo sapiens) (UniProt P68400); settings: at 0.1 µM
Casein kinase II subunit alpha (Homo sapiens), sequence (P68400 whole entry, looked up): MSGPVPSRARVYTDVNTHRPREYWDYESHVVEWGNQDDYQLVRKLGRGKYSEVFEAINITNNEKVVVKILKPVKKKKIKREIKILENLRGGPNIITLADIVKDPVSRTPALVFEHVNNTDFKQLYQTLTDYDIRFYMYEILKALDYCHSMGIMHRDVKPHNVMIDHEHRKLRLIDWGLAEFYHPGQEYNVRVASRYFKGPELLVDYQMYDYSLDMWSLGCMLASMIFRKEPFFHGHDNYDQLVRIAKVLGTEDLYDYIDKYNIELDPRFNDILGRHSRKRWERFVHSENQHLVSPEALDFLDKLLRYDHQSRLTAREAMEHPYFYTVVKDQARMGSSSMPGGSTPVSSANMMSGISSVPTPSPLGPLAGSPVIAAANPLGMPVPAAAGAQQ

[5] = target: Casein kinase II subunit alpha (Homo sapiens) (UniProt P68400); settings: at 1 µM
[6] = target: T2, Inhibitor of nuclear factor kappa-B kinase subunit alpha (Homo sapiens) (UniProt O15111); settings: at 0.1 µM
T2 sequence (whole entry): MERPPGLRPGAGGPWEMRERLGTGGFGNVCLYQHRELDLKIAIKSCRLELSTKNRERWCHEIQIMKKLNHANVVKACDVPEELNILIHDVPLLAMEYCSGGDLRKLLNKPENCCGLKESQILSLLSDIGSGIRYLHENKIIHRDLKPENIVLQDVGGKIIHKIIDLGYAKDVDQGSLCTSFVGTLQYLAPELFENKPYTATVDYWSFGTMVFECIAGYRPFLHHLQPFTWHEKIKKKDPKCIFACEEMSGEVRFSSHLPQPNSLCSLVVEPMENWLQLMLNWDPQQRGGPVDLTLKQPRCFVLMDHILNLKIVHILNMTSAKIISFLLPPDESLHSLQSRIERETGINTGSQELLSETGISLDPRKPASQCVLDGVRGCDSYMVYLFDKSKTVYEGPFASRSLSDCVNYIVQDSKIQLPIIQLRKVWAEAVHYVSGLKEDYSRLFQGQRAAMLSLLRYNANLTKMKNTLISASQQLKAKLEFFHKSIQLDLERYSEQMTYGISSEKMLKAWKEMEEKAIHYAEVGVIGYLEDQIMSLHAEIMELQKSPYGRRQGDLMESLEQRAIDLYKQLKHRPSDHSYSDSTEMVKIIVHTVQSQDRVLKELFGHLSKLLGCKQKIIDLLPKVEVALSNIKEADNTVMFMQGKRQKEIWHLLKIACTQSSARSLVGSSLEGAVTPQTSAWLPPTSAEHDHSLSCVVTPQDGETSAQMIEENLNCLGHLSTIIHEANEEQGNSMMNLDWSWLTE

[7] = target: T2, Inhibitor of nuclear factor kappa-B kinase subunit alpha (Homo sapiens); settings: at 1 µM
[8] = target: T3, Inhibitor of nuclear factor kappa-B kinase subunit beta (Homo sapiens) (UniProt O14920); settings: at 0.1 µM
T3 sequence (whole entry): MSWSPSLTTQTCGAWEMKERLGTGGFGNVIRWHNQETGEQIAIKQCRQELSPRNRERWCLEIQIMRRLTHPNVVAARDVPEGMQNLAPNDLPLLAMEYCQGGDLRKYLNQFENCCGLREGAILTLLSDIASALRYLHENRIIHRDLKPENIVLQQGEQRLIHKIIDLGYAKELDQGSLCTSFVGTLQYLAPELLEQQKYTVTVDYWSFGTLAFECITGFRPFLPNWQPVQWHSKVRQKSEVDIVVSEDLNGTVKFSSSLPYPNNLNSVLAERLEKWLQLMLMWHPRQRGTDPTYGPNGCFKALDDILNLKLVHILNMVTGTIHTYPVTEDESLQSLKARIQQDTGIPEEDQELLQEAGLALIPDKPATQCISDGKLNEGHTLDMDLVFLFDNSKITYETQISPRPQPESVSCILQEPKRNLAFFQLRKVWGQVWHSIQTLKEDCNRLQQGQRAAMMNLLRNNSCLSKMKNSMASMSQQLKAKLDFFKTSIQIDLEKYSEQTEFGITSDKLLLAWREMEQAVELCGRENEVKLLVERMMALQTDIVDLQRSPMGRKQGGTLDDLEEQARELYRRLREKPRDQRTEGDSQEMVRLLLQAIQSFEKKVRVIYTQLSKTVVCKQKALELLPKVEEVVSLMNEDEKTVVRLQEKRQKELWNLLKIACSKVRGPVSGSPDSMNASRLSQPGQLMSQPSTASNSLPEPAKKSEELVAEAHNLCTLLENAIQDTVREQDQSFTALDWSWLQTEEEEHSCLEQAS

[9] = target: T3, Inhibitor of nuclear factor kappa-B kinase subunit beta (Homo sapiens); settings: at 1 µM
[10] = target: T4, Inhibitor of nuclear factor kappa-B kinase subunit epsilon (Homo sapiens) (UniProt Q14164); settings: at 0.1 µM
T4 sequence (whole entry): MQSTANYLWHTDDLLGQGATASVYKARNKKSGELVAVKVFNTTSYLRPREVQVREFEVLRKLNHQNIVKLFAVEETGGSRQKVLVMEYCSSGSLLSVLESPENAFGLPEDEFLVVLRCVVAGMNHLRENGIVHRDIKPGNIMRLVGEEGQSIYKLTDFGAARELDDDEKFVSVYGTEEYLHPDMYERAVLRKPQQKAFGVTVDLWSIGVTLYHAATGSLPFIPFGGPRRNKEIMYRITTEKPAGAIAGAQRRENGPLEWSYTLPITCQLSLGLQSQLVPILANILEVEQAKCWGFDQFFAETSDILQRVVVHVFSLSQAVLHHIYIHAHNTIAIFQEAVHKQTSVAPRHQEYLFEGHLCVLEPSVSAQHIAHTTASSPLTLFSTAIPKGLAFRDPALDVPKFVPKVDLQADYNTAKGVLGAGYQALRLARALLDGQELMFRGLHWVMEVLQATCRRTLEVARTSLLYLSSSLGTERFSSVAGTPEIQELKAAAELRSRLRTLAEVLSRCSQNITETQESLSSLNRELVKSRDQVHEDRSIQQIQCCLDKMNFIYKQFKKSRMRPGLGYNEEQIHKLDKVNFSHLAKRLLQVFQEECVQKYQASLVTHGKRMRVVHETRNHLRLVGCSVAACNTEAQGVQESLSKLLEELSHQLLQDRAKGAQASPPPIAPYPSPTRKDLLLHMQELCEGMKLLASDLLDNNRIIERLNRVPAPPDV

[11] = target: T4, Inhibitor of nuclear factor kappa-B kinase subunit epsilon (Homo sapiens); settings: at 1 µM
[12] = target: T5, Serine/threonine-protein kinase Nek1 (Homo sapiens) (UniProt Q96PY6); settings: at 0.1 µM
T5 sequence (whole entry): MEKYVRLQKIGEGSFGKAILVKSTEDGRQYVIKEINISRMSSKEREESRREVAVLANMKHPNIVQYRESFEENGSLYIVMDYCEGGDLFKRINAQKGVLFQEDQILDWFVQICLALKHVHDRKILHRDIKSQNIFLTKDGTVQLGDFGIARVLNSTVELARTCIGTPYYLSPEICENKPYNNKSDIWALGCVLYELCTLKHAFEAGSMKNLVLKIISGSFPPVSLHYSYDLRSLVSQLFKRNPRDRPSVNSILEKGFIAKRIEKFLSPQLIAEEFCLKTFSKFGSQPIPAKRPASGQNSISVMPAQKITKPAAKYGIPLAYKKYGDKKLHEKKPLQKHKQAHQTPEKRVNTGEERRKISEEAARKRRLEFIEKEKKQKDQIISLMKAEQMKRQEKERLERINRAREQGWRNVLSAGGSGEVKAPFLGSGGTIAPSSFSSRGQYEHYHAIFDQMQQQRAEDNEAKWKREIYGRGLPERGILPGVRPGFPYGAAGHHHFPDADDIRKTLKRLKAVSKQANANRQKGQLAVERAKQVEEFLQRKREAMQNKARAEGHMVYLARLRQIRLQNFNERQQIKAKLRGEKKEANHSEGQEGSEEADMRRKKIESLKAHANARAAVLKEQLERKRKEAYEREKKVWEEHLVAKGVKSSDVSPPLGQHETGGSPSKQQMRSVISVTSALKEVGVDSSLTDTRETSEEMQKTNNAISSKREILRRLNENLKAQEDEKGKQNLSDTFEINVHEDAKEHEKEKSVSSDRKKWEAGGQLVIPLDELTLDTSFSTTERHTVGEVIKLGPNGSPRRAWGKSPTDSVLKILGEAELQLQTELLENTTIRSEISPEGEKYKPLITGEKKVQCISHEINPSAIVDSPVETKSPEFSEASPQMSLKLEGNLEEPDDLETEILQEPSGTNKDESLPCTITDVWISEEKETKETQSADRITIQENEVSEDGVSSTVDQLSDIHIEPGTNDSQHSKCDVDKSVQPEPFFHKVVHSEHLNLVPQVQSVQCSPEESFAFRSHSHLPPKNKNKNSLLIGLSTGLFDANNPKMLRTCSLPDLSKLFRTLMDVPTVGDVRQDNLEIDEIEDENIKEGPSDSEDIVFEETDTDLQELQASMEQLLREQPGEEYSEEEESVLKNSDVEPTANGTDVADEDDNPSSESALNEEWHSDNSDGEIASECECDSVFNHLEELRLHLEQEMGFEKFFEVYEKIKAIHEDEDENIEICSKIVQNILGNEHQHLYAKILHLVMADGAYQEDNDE

[13] = target: T5, Serine/threonine-protein kinase Nek1 (Homo sapiens); settings: at 1 µM
[14] = target: T6, Serine/threonine-protein kinase Nek2 (Homo sapiens) (UniProt P51955); settings: at 0.1 µM
T6 sequence (whole entry): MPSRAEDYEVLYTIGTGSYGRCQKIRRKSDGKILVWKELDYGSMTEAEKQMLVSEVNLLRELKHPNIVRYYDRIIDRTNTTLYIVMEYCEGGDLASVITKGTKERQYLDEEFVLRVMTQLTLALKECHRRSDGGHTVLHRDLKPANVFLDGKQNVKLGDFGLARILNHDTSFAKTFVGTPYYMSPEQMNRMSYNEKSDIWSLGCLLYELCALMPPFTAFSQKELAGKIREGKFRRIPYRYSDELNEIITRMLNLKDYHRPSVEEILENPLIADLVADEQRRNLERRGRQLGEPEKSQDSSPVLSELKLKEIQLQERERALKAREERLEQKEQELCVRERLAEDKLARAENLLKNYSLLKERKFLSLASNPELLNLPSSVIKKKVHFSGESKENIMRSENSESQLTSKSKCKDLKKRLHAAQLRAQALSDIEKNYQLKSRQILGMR

[15] = target: T6, Serine/threonine-protein kinase Nek2 (Homo sapiens); settings: at 1 µM
[16] = target: Serine/threonine-protein kinase Nek6 (Homo sapiens) (UniProt Q9HC98); settings: at 0.1 µM
Serine/threonine-protein kinase Nek6 (Homo sapiens), sequence (Q9HC98 whole entry): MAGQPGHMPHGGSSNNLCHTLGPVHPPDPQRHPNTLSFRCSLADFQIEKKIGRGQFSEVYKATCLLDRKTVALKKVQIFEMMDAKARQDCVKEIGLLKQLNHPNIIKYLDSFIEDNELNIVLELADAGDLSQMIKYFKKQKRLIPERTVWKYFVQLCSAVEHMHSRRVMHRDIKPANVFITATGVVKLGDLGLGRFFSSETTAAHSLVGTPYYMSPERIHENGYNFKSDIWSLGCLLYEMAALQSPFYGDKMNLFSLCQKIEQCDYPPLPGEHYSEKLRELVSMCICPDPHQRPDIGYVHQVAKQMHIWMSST

[17] = target: Serine/threonine-protein kinase Nek6 (Homo sapiens) (UniProt Q9HC98); settings: at 1 µM
[18] = target: Serine/threonine-protein kinase Nek7 (Homo sapiens) (UniProt Q8TDX7); settings: at 0.1 µM
Serine/threonine-protein kinase Nek7 (Homo sapiens), sequence (Q8TDX7 whole entry, looked up): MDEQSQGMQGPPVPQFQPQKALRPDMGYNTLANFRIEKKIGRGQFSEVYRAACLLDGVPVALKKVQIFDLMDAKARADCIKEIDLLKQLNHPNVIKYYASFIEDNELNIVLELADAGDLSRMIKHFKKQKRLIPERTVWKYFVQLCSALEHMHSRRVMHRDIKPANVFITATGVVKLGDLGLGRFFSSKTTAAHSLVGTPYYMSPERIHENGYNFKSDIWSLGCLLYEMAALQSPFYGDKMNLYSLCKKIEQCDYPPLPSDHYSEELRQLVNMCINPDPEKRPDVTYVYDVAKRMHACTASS

[19] = target: Serine/threonine-protein kinase Nek7 (Homo sapiens) (UniProt Q8TDX7); settings: at 1 µM
[20] = target: T7, Serine/threonine-protein kinase Nek9 (Homo sapiens) (UniProt Q8TD19); settings: at 0.1 µM;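 note: reported value is the mean percent inhibition of NEK9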
T7 sequence (whole entry): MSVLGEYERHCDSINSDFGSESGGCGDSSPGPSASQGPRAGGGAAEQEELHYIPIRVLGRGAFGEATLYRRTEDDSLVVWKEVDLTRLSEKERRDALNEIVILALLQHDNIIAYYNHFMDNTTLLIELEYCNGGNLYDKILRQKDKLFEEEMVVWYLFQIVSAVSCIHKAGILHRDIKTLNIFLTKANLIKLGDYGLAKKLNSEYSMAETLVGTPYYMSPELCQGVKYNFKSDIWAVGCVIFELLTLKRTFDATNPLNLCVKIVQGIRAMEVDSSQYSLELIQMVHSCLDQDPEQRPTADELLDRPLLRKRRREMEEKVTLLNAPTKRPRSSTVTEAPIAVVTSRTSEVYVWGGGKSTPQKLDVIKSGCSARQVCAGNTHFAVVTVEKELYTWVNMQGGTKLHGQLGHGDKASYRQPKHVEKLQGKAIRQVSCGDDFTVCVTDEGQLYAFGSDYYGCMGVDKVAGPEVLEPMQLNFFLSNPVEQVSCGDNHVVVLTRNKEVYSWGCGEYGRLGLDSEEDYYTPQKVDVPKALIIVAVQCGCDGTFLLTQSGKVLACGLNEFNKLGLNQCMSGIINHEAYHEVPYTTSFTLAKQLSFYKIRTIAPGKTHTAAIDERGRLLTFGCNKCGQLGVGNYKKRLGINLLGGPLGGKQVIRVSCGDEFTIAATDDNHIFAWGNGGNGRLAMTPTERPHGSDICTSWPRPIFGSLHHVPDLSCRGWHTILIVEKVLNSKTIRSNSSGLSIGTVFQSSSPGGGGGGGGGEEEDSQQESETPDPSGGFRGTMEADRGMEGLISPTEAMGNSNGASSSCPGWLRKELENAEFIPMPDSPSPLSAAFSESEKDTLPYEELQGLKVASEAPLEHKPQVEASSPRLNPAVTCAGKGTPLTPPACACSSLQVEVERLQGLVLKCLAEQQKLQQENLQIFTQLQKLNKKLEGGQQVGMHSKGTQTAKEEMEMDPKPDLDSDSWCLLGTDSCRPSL

Sphingosine kinase 1 (Homo sapiens), sequence (Q9NYA1 whole entry): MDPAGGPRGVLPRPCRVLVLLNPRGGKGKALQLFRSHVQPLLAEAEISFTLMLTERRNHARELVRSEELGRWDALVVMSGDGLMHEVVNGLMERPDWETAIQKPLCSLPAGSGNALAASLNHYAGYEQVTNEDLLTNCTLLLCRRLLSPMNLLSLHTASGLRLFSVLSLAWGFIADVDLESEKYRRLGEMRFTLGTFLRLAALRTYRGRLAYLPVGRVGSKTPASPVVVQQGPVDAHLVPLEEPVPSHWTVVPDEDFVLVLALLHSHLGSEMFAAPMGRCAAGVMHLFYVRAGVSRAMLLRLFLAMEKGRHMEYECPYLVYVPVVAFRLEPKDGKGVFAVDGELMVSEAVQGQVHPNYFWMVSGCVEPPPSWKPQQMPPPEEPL

For `CCn1c(-c2nonc2N)nc2cncc(C(=O)N3CC[C@H](N)C3)c21`, the inhibition [1] was -5.44%, the inhibition [2] was 0.23% and the inhibition [3] was -0.8%. It also gave an inhibition [4] of 3.78%, an inhibition [5] of 3.7% and an inhibition [6] of 14%. The inhibition [7] was 18.8%, the inhibition [8] was 7.24% and the inhibition [9] was 5.79%. The inhibition [10] was 13.8%, the inhibition [11] was 36.1% and the inhibition [12] was 1.89%. It also gave an inhibition [13] of 3.47%, an inhibition [14] of 5.3% and an inhibition [15] of 6.1%. For the same molecule, the inhibition [16] was 0.64%, the inhibition [17] was 5.91% and the inhibition [18] was 6.16%. It also gave an inhibition [19] of 7.48% and an inhibition [20] of 11.8%.
